# Experimental data as given in the supplement of paper PMC4022240.
# ± gives the standard deviation.
# T1: HaloTag-ATRX ADD domain (163-292)
# T1 chain: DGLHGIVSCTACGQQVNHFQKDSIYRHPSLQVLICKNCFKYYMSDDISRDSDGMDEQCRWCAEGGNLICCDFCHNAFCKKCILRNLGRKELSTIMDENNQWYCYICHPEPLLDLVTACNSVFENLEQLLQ
# What was measured:
# Assay in all cases: peptide microarray binding signal (635 nm), min-max normalized on array (fraction of array maximum); higher = stronger binding
# Conditions in all cases: peptide region: H3 20-32
# [1] = molecular target: T1, HaloTag-ATRX ADD domain (163-292)
# How it was run: (§1)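 Histone 13-mer peptide–cellulose conjugates were printed in triplicate on nitrocellulose with a Cy3 tracer, then blocked overnight at 4°C. Arrays were probed for 1 h at 4°C with biotin-labelled HaloTag reader fusions (10 nM to 1 μM) plus streptavidin-Alexa Fluor 647, or with rabbit histone antibodies (1:10,000 to 1:2,000) plus anti-rabbit Alexa 647. An Axon GenePix 4000B scanned 635 nm for signal and 532 nm for misprints. Binding signal is the triplicate-spot mean intensity, min-max scaled per library.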
# [2] = molecular target: HaloTag-ING2 PHD (mouse Ing2 200-280)
# How it was run: as §1
# [3] = molecular target: anti-H3K4me3 antibody ab8580
# How it was run: as §1
# [4] = molecular target: anti-H3K9me3 antibody ab8898
# How it was run: as §1
# [5] = peptide modifications: H3K23ac H3K27me1, binder concentration: 1:2,000 dilution
# [6] = peptide modifications: H3K23ac H3K27me1, binder concentration: 1:10,000 dilution
# [7] = peptide modifications: H3K23ac H3K27me3, binder concentration: 1:2,000 dilution
# [8] = peptide modifications: H3K23ac H3K27me3, binder concentration: 1:10,000 dilution
# [9] = peptide modifications: H3K23me1 H3K27ac, binder concentration: 1:2,000 dilution
# [10] = peptide modifications: H3K23me1 H3K27ac, binder concentration: 1:10,000 dilution
# [11] = peptide modifications: H3K23ac, binder concentration: 1:2,000 dilution
# [12] = peptide modifications: H3K23ac, binder concentration: 1:10,000 dilution
# [13] = peptide modifications: H3K23me1 H3K27me3, binder concentration: 1:2,000 dilution
# [14] = peptide modifications: H3K23me1 H3K27me3, binder concentration: 1:10,000 dilution
binder,measurement,setting,value
LATKAARKSAPAT [H3 20-32 L A T Kac A A R Kme S A P A T],peptide microarray binding signal,"[1]; peptide modifications: H3K23ac H3K27me1, binder concentration: 50 nM",0.0068 ± 0.00024
same,peptide microarray binding signal,"[1]; peptide modifications: H3K23ac H3K27me1, binder concentration: 500 nM",0.0141 ± 0.0013
same,peptide microarray binding signal,"[2]; peptide modifications: H3K23ac H3K27me1, binder concentration: 10 nM",0.0291 ± 0.00095
same,peptide microarray binding signal,"[2]; peptide modifications: H3K23ac H3K27me1, binder concentration: 100 nM",0.0373 ± 0.0027
same,peptide microarray binding signal,[3]; [5],0.0154 ± 0.0014
same,peptide microarray binding signal,[3]; [6],0.0175 ± 0.003
same,peptide microarray binding signal,[4]; [5],0.00459 ± 0.00035
same,peptide microarray binding signal,[4]; [6],0.00513 ± 0.00045
LATKAARKSAPAT [H3 20-32 L A T Kac A A R Kme3 S A P A T],peptide microarray binding signal,"[1]; peptide modifications: H3K23ac H3K27me3, binder concentration: 50 nM",0.006363 ± 3.7e-05
same,peptide microarray binding signal,"[1]; peptide modifications: H3K23ac H3K27me3, binder concentration: 500 nM",0.00867 ± 0.00016
same,peptide microarray binding signal,"[2]; peptide modifications: H3K23ac H3K27me3, binder concentration: 10 nM",0.0207 ± 0.00046
same,peptide microarray binding signal,"[2]; peptide modifications: H3K23ac H3K27me3, binder concentration: 100 nM",0.0281 ± 0.00085
same,peptide microarray binding signal,[3]; [7],0.0464 ± 0.0087
same,peptide microarray binding signal,[3]; [8],0.044 ± 0.0054
same,peptide microarray binding signal,[4]; [7],0.253 ± 0.019
same,peptide microarray binding signal,[4]; [8],0.122 ± 0.0084
LATKAARKSAPAT [H3 20-32 L A T Kme A A R Kac S A P A T],peptide microarray binding signal,"[1]; peptide modifications: H3K23me1 H3K27ac, binder concentration: 50 nM",0.0232 ± 0.00051
same,peptide microarray binding signal,"[1]; peptide modifications: H3K23me1 H3K27ac, binder concentration: 500 nM",0.0506 ± 0.0021
same,peptide microarray binding signal,"[2]; peptide modifications: H3K23me1 H3K27ac, binder concentration: 10 nM",0.058 ± 0.0036
same,peptide microarray binding signal,"[2]; peptide modifications: H3K23me1 H3K27ac, binder concentration: 100 nM",0.0801 ± 0.006
same,peptide microarray binding signal,[3]; [9],0.0267 ± 0.0037
same,peptide microarray binding signal,[3]; [10],0.0268 ± 0.003
same,peptide microarray binding signal,[4]; [9],0.0161 ± 0.0018
same,peptide microarray binding signal,[4]; [10],0.0113 ± 0.0012
LATKAARKSAPAT [H3 20-32 L A T Kac A A R K S A P A T],peptide microarray binding signal,"[1]; peptide modifications: H3K23ac, binder concentration: 50 nM",0.00514 ± 8.6e-05
same,peptide microarray binding signal,"[1]; peptide modifications: H3K23ac, binder concentration: 500 nM",0.00843 ± 0.00057
same,peptide microarray binding signal,"[2]; peptide modifications: H3K23ac, binder concentration: 10 nM",0.0139 ± 0.0003
same,peptide microarray binding signal,"[2]; peptide modifications: H3K23ac, binder concentration: 100 nM",0.021 ± 0.00086
same,peptide microarray binding signal,[3]; [11],0.00479 ± 0.00097
same,peptide microarray binding signal,[3]; [12],0.00388 ± 0.00011
same,peptide microarray binding signal,[4]; [11],0.002703 ± 1.4e-05
same,peptide microarray binding signal,[4]; [12],0.00265 ± 8.4e-05
LATKAARKSAPAT [H3 20-32 L A T Kme A A R Kme3 S A P A T],peptide microarray binding signal,"[1]; peptide modifications: H3K23me1 H3K27me3, binder concentration: 50 nM",0.005266 ± 3.8e-05
same,peptide microarray binding signal,"[1]; peptide modifications: H3K23me1 H3K27me3, binder concentration: 500 nM",0.00848 ± 0.00016
same,peptide microarray binding signal,"[2]; peptide modifications: H3K23me1 H3K27me3, binder concentration: 10 nM",0.0135 ± 0.00027
same,peptide microarray binding signal,"[2]; peptide modifications: H3K23me1 H3K27me3, binder concentration: 100 nM",0.01991 ± 8.1e-05
same,peptide microarray binding signal,[3]; [13],0.0287 ± 0.0026
same,peptide microarray binding signal,[3]; [14],0.0313 ± 0.0019
same,peptide microarray binding signal,[4]; [13],0.078 ± 0.0011
same,peptide microarray binding signal,[4]; [14],0.0363 ± 0.0019
